Measured values as given in PubChem BioAssay (NCATS).
Records with an inconclusive call do not appear. Active and inactive are the calls of the source. Unless noted, calls come from the whole dose curve; as a rule, active = well fitted curve in the direction sought with a large enough effect; inconclusive = small, poorly fitted or top-dose-only effect, or another doubt; inactive = no such curve, though single readings can be large; an effect the other way counts as inactive or inconclusive.

Columns and labels:
[1] = target: Cytochrome P450 1A2 (Homo sapiens) (UniProt P05177); assay: p450-cyp1a2 (AID 410; calls by dose curve; note: potency is the fitted concentration of half-maximal effect)
Chain of Cytochrome P450 1A2 (Homo sapiens) (P05177 whole entry, looked up): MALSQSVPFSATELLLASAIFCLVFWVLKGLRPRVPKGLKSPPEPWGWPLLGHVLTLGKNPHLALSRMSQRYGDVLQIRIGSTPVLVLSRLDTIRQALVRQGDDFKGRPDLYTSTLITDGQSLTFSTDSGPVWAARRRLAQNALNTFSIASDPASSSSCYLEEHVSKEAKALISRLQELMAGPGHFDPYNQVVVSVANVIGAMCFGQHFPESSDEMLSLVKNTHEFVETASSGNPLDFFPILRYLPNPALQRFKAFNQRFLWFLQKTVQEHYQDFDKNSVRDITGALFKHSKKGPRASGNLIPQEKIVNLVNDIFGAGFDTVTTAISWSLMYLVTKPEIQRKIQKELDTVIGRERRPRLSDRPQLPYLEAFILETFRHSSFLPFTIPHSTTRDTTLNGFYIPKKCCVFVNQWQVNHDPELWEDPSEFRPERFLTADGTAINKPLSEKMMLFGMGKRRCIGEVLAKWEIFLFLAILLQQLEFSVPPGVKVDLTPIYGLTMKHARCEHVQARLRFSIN
Outline: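 Read-out is luminescence from luciferin produced by CYP1A2 demethylation of Luciferin-ME (100uM, at Km). Detection reagent stopped the 60 min NADPH-dependent reaction; signals were normalized to 57 uM furafylline.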

[2] = target: Glucocorticoid receptor (Homo sapiens) (UniProt P04150); assay: GR-GFP Redistribution (AID 450;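 active = compounds whose dose series gives a full or clear partial fitted curve of increased nuclear translocation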; note: potency is the fitted concentration of half-maximal effect)
Chain of Glucocorticoid receptor (Homo sapiens) (P04150 whole entry, looked up, the tested form may be a part): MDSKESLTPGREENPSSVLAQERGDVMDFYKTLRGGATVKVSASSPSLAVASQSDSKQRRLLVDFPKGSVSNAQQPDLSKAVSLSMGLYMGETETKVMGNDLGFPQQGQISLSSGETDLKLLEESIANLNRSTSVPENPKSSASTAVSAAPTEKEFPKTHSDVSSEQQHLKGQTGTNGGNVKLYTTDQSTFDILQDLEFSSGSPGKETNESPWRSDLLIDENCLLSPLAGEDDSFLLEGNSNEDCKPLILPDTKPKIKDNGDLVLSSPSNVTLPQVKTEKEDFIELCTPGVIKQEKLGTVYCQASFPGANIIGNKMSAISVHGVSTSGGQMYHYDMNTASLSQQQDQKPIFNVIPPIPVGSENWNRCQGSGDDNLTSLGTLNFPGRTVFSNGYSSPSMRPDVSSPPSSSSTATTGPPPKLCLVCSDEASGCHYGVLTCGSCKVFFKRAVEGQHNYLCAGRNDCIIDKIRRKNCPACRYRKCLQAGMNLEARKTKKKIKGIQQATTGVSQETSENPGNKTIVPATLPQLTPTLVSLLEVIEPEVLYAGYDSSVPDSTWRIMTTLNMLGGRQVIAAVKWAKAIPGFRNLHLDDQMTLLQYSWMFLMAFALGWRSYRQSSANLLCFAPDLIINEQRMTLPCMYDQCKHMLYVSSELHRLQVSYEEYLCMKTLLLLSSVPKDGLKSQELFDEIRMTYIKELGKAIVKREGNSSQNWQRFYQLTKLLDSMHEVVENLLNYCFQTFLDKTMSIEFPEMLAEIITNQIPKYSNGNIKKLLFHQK

[3] = target: Glucocorticoid receptor (Homo sapiens) (UniProt P04150); assay: GR-EFC Redistribution (AID 451; calls by dose curve; note: potency is the fitted concentration of half-maximal effect); details: CHO-K1 GR-EFC translocation, beta-gal luminescence, 2 h
Outline: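 CHO-K1 cells stably expressing nuclear-localized β-gal enzyme acceptor and GR fused C-terminally to the enzyme donor fragment; ligand-driven nuclear translocation restores β-gal by complementation. Compounds titrated up to 46 uM final, 2 h at 37 °C; luminescence read.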

[4] = target: Mitogen-activated protein kinase 10 (Mus musculus) (UniProt Q61831); assay: JNK3 AlphaScreen Assay (AID 530; active = well fitted curve in either direction with a large enough effect, not every such curve was filed as active;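 note: kinase came from lysate of stimulated human HepG2 cells; signal reports phosphorylation of biotinylated GST-cJun 1-79 at Ser73 with 10 µM ATP; % is set by controls: 0 for no effect and ±100 for the full control effect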)
Outline: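 Biotinylated GST-cJun(1-79) served as substrate for JNK3 in HepG2 lysates stimulated with IL-1beta and TNF-alpha. ATP was 10 uM final, pH 7.6. Ser73 phosphorylation was quantified by AlphaScreen (680 nm excitation).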

[5] = target: 3',5'-cyclic-AMP phosphodiesterase 4B (Homo sapiens) (UniProt Q07343); assay: qHTS Assay for Inhibitors of PDE-IV (AID 607; active = well fitted activation curve with a large enough effect in the main read-out, with a control signal flat, not every such curve was filed as active; note: % of control where 0% means no effect)
Chain of 3',5'-cyclic-AMP phosphodiesterase 4B (Homo sapiens) (Q07343 whole entry, looked up): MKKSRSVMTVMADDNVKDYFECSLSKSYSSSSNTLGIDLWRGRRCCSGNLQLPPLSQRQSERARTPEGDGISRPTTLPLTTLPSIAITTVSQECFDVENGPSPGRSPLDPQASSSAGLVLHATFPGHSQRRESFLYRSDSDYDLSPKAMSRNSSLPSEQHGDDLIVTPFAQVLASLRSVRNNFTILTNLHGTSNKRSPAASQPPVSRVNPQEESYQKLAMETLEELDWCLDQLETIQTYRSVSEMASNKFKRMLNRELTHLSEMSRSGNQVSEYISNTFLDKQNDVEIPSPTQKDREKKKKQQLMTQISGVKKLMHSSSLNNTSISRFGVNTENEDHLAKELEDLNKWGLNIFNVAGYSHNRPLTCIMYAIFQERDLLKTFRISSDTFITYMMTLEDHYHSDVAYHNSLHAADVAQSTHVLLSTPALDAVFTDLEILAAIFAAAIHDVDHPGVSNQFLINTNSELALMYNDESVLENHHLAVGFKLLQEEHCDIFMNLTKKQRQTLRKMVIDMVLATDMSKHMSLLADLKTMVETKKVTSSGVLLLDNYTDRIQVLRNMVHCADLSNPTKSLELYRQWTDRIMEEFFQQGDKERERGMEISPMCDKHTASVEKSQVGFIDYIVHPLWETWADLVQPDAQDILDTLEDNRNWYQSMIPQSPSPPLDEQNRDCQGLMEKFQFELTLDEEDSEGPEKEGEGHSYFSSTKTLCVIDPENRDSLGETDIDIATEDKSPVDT
Outline: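 Cell-based read-out of cAMP via a modified cyclic nucleotide-gated channel and membrane potential dye (535/590 nm) in HEK293 cells expressing PDE4 endogenously. Compounds tested up to 22.9 uM final; 100 uM RO 20-1724 reference.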

[6] = target: Cytochrome P450 2C19 (Homo sapiens) (UniProt P33261); assay: qHTS Assay for Inhibitors and Substrates of Cytochrome P450 2C19 (AID 899); note: potency is the fitted concentration of half-maximal effect; nearly all actives have a fitted effect of over 60% in size
Chain of Cytochrome P450 2C19 (Homo sapiens) (P33261 whole entry, looked up): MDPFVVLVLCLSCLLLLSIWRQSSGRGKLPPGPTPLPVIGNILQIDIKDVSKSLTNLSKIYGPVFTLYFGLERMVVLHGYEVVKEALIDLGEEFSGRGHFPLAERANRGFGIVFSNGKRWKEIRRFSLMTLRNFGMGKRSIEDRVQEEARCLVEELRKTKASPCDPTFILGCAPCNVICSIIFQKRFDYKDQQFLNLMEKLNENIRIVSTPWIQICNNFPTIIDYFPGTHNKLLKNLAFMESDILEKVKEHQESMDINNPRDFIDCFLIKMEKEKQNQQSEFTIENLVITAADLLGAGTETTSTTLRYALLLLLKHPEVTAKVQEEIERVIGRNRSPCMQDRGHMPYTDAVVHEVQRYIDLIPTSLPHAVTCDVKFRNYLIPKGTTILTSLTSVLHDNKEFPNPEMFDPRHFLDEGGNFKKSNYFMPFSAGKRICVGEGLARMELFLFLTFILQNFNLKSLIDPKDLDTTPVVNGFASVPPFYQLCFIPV
Outline: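 NADPH-dependent conversion of Luciferin-H EGE (10uM, at KM) by 5nM enzyme in 50mM KPO4, 60 min at 37C following 10 min compound preincubation. Stopped with luciferin detection buffer; luminescence read after 20 min.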

[7] = target: ATP-dependent 6-phosphofructokinase (Trypanosoma brucei brucei) (UniProt O15648); assay: qHTS Assay to Find Inhibitors of T. brucei phosphofructokinase: hit validation (AID 492961);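 note: luminescence reports ADP formed as PFK phosphorylates fructose-6-phosphate with ATP; % is set by controls: 0 for no effect and ±100 for the full control effect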
Chain of ATP-dependent 6-phosphofructokinase (Trypanosoma brucei brucei) (O15648 whole entry, looked up): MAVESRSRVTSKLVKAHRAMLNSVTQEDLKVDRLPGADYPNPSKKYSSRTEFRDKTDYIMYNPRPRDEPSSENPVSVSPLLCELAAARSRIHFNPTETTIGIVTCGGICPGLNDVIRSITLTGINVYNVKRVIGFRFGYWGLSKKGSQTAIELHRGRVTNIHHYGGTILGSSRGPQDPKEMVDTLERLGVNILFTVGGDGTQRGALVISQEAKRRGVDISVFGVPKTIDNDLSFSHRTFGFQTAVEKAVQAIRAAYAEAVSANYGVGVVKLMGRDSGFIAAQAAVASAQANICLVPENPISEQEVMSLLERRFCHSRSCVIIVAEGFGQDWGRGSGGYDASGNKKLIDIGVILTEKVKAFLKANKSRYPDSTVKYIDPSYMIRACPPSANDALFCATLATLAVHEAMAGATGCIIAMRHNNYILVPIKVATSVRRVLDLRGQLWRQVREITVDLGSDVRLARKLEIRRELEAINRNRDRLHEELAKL
Outline: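 Percent activity derived from corrected luminescence, normalized between 0x and 1x enzyme controls, then fitted to concentration-response curves. Conditions: 1.25 nM PFK, 0.1 mM ATP, 0.5 mM F6P, 45 min RT.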

[8] = target: Ubiquitin carboxyl-terminal hydrolase 1 (Homo sapiens) (UniProt O94782); assay: Inhibitors of USP1/UAF1: Pilot qHTS (AID 504865);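 note: rhodamine fluorescence freed from ubiquitin-rhodamine substrate followed over time; top concentration of the series differs between compounds; % is set by controls: 0 for no effect and ±100 for the full control effect; nearly all actives have a fitted effect of over 35% in size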
Chain of Ubiquitin carboxyl-terminal hydrolase 1 (Homo sapiens) (O94782 whole entry, looked up): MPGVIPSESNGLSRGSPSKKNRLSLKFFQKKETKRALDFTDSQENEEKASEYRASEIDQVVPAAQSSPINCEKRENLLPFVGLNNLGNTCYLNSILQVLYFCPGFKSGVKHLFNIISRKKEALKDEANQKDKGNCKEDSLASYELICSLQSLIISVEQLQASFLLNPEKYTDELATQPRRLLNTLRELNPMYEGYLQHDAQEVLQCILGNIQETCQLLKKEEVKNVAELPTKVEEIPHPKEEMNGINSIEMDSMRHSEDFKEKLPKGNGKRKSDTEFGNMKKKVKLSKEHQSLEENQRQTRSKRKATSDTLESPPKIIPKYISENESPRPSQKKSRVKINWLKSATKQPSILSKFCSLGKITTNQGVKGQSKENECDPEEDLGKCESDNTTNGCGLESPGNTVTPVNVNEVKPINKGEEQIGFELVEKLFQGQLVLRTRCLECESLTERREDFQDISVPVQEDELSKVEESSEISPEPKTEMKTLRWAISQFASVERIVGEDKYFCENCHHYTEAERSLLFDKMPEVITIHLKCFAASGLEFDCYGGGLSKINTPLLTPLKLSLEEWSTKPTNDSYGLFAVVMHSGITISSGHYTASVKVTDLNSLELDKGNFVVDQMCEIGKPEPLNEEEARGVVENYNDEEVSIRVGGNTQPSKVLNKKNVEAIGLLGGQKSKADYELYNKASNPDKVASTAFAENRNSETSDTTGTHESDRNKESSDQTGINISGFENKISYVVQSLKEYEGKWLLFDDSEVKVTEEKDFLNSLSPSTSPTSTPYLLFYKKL
Outline: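 USP1/UAF1 complex at 1 nM preincubated 15 min at room temperature with compound, then Ub-Rho substrate added at 150 nM final. Fluorescence (480/540 nm) read kinetically in 50 mM HEPES pH 7.8, 0.5 mM EDTA, 1 mM TCEP, 0.1 mg/ml BSA, 0.01% Tween-20.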

[9] = target: DNA dC->dU-editing enzyme APOBEC-3G (Homo sapiens) (UniProt Q9HC16); assay: qHTS for inhibitors of Vif-A3G interactions: Validation (AID 588379); note: 0% is about no effect
Chain of DNA dC->dU-editing enzyme APOBEC-3G (Homo sapiens) (Q9HC16 whole entry, looked up): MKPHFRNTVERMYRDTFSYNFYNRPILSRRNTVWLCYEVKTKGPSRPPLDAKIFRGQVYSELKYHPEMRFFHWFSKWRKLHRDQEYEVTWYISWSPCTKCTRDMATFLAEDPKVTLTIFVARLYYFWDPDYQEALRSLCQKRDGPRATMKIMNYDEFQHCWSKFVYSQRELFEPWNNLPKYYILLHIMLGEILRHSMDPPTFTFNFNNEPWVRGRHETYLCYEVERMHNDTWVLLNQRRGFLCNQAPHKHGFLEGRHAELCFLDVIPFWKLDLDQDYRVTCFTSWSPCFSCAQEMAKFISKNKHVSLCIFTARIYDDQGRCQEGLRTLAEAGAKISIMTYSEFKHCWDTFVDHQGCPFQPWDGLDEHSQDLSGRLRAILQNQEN
Outline: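 Yellow fluorescence (Ex 488, Em 500-530) of Vif-coexpressing HeLa A3G-eYFP cells, scanned by Acumen cytometer, reports blocked A3G degradation. Cells plated at 700/well overnight at 37 deg C before compound addition, then a further overnight compound incubation at 37 deg C.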

[10] = target: Luciferin 4-monooxygenase (Photinus pyralis) (UniProt P08659); assay: Biochemical firefly luciferase enzyme assay for NPC (AID 624030);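 note: purified P. pyralis luciferase at 10 nM with luciferin and ATP substrate; 0% = DMSO and -100% = full luciferase inhibition by PTC124 control; nearly all actives have a fitted effect of over 70% in size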
Chain of Luciferin 4-monooxygenase (Photinus pyralis) (P08659 whole entry, looked up): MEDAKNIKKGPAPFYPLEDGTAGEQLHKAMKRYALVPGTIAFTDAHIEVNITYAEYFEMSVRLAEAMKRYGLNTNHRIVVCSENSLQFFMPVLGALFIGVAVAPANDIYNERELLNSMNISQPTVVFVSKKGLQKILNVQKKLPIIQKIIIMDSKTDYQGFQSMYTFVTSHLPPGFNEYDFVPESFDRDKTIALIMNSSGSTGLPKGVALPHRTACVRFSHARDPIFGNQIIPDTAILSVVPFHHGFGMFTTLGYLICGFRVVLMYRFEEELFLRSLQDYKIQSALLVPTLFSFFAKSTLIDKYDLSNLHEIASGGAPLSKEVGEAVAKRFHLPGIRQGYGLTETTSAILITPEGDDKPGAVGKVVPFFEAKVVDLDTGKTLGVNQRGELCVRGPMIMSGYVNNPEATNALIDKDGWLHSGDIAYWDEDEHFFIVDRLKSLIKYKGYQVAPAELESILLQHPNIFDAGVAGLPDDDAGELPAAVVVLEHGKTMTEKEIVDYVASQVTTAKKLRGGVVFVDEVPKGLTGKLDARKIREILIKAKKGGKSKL
Outline: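 Counter-screen for direct inhibition of the luciferase enzyme by approved-drug library compounds, run at 10 nM enzyme in 50 mM Tris acetate (final). Luminescence was read within 5 min of enzyme-buffer addition and normalized to PTC124 versus DMSO (0%).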

[11] = S16 Schwann cell PMP22 intronic element firefly luciferase assay (AID 624032);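 note: plate controls were DMSO for no effect and PTC124 positive control mean for full effect; nearly all actives have a fitted effect of over 30% in size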
Outline: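 Rat S16 Schwann cells stably carrying a PMP22 intronic element-driven Fluc reporter were seeded overnight, then exposed to compounds for 24 h at 37 °C. Luminescence was normalized to PTC124 (positive control) and DMSO (0% activity).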

[12] = S16 Schwann cell PMP22 intronic element beta-lactamase assay (AID 624044; calls by dose curve;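 note: 0% = DMSO and -100% = potassium clavulanate positive control; nearly all actives have a fitted effect of over 15% in size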); details: S16 rat Schwann cells, PMP22 element beta-lactamase FRET, 24 h; ratio activity, negative = inhibition: at 38.3 µM (top of the series)
Outline: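 Beta-lactamase reporter under a PMP22 intronic regulatory element in stable S16 rat Schwann cells; 24 h compound exposure. 460 nm blue signal normalized between DMSO (0%) and potassium clavulanate, with 535 nm FRET tracking viability; curves classed by r2 and response.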

[13] = qHTS profiling for inhibitors of Plasmodium falciparum proliferation (AID 504749);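 note: 0% = DMSO vehicle and full inhibition = artemisinin control; nearly all actives have a fitted effect of over 60% in size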; details: P. falciparum in erythrocytes, SYBR Green DNA, 72 h, at 28.7 µM (top of the series)
Outline: (§1)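 Fluorescence of SYBR Green-bound parasite DNA, read at 485/535 nm, served as the growth measure. Infected erythrocytes were cultured with compound 72 h; artemisinin (0.29 uM) and DMSO wells defined the normalization range.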

3D7 = assay: as above; details: P. falciparum in erythrocytes, SYBR Green DNA, 72 h; series mostly up to 28.7 µM
Outline: as §1

7G8 = assay: as above; details: P. falciparum in erythrocytes, SYBR Green DNA, 72 h; series mostly up to 28.7 µM
Outline: as §1

AA1029 = assay: as above; details: P. falciparum in erythrocytes, SYBR Green DNA, 72 h; series mostly up to 28.7 µM
Outline: as §1

AS120 = assay: as above; details: P. falciparum in erythrocytes, SYBR Green DNA, 72 h; series mostly up to 28.7 µM
Outline: as §1

ATS189 = assay: as above; details: P. falciparum in erythrocytes, SYBR Green DNA, 72 h; series mostly up to 28.7 µM
Outline: as §1

ATS95 = assay: as above; details: P. falciparum in erythrocytes, SYBR Green DNA, 72 h; series mostly up to 28.7 µM
Outline: as §1

C2A = assay: as above; details: P. falciparum in erythrocytes, SYBR Green DNA, 72 h; series mostly up to 28.7 µM
Outline: as §1

CP185 = assay: as above; details: P. falciparum in erythrocytes, SYBR Green DNA, 72 h; series mostly up to 28.7 µM
Outline: as §1

CP191 = assay: as above; details: P. falciparum in erythrocytes, SYBR Green DNA, 72 h; series mostly up to 28.7 µM
Outline: as §1

CP192 = assay: as above; details: P. falciparum in erythrocytes, SYBR Green DNA, 72 h; series mostly up to 28.7 µM
Outline: as §1

CP194 = assay: as above; details: P. falciparum in erythrocytes, SYBR Green DNA, 72 h; series mostly up to 28.7 µM
Outline: as §1

CP201 = assay: as above; details: P. falciparum in erythrocytes, SYBR Green DNA, 72 h; series mostly up to 28.7 µM
Outline: as §1

CP203 = assay: as above; details: P. falciparum in erythrocytes, SYBR Green DNA, 72 h; series mostly up to 28.7 µM
Outline: as §1

CP211 = assay: as above; details: P. falciparum in erythrocytes, SYBR Green DNA, 72 h; series mostly up to 28.7 µM
Outline: as §1

CP215 = assay: as above; details: P. falciparum in erythrocytes, SYBR Green DNA, 72 h; series mostly up to 28.7 µM
Outline: as §1

CP217 = assay: as above; details: P. falciparum in erythrocytes, SYBR Green DNA, 72 h; series mostly up to 28.7 µM
Outline: as §1

O=C(O)[C@H]1C[C@@H](CP(=O)(O)O)CCN1
active: Potency [1] 25.1 µM | Potency [6] 7.94 µM
inactive: Potency [2] > 46 µM | Potency [3] > 46 µM | Potency [4] | Potency [5] | Potency [7] | Potency [8] | outcome [9] | Potency [10] | Potency [11] | Potency [12] | activity, negative = inhibition ([13]; parasite line A) -7.9% | activity, negative = inhibition ([13]; parasite line B) -2.91% | Potency (3D7) | Potency (7G8) | Potency (AA1029) | Potency (AS120) | Potency (ATS189) | Potency (ATS95) | Potency (C2A) | Potency (CP185) | Potency (CP191) | Potency (CP192) | Potency (CP194) | Potency (CP201) | Potency (CP203) | Potency (CP211) | Potency (CP215) | Potency (CP217)
